# Test results taken from the OligoGym collection.
# Biological target: SLC29A3
# Test: pooled miR-30 sensor sort-seq; sequence = guide strand
# Settings: shRNA
# Note: reference of the scale not given here.
row,Sequence,sensor-assay potency score (higher = more potent)
1,TTACAGAGCACGAAGAGGGGGA,0.172
2,TTGACATGTTGTAAACAGGAAC,-1.02
3,TATGACTGGAATATCTGCCTTG,0.374

# Biological target: SLC2A14
# Test: as above
# Settings: shRNA
row,Sequence,sensor-assay potency score (higher = more potent)
1,TTAACAAAGAGTCCGACGGAAA,-1.6
2,TAGTGATTCTTTAATAACAAAG,-1.67
3,AATTCCAATAACTATGCCCAGC,-1.73
4,TGATTCTTTAATAACAAAGAAA,-1.69
5,TAAATAGTAAGCAGCAGAGGGG,-1.17
6,TTCGTGAGCAGCACCTCAGAGG,-0.817
7,TTTATGATCGTCTCAGGAGCAT,-0.333
8,TTACACAGTCCCATAAGGCAGC,-0.403
9,ATAAATTCCTTTATGATCGTCT,0.823
10,TTATGATCGTCTCAGGAGCATT,-1.97
11,TCAGCATTTCAACTGACTCAGC,-0.914
12,TCCCAGATCTATCTGCACCGTG,-0.88

# Biological target: SLC2A3
# Test: as above
# Settings: shRNA
row,Sequence,sensor-assay potency score (higher = more potent)
1,TCTGCTTAGCATTCTCCTCTTC,0.0393
2,TTGTAGGATAGCAGGAAGGATG,-1.65
3,TTTGAAGAAGGTAAAAGCCAAG,-1.07
4,TTACACAGTCCCATAAAGCAGC,-0.688
5,TTAGCTACTTTACACAGTCCCA,-1.12
6,TAGCTACTTTACACAGTCCCAT,-0.496
7,TTCTTTTCTGTTAATGAGCAAA,-1.47
8,TTATGATCTTCTCAGGAGCATT,-1.71
9,TTCCAGATCTATCTGCACCGTG,0.283
10,TTATCCTTTAATAACAAAGAAA,-1.62
11,TTGACGAAGAGTCCGACGGAAA,-1.44
12,TAGGATAGCAGGAAGGATGGTA,0.643

# Biological target: SLC2A7
# Test: as above
# Settings: shRNA
row,Sequence,sensor-assay potency score (higher = more potent)
1,TTACATATTGGGAGTGAGCGGC,-0.256
2,TAGTAGTTGATCGCATTGATGC,-1.14
3,TTCTGAATCAGGGAGTAGCGGG,-1.43
4,TTCATCTCCTTTCTGAATCAGG,-0.693
5,TTTCTCTTGGCAAAAATGCGGT,-0.876
6,TAAATCGCAGTGAGGAGGCAGA,-0.695
7,TTGAAGACCTTGTGCGGCGTGT,-0.139
8,TTTATCTCCACAAATGTTTTGC,0.129
9,TAGTTGATCGCATTGATGCCCG,-0.411
10,TGACTTGAAGACCTTGTGCGGC,-0.691
11,TCTGCCGCAGCTATCAACCAGC,-0.668
12,TTTCGTTGTAAAATGACTTGAA,0.429
